Data taken from PubChem BioAssay AID1159580 (chemical genetic matrix, 2015).
Several values for one entry are separate records, joined by “and”; a condition that tells them apart may be missing. Equal entries are not always repeated. About 2,000 (36%) of roughly 5,500 compounds were called active. Roughly 18% stayed inconclusive and do not appear here. No stated cut-off is given here; in the data, active means normalized growth mostly below about 0.91 (no sharp cut-off); inconclusive means no clear call, values can overlap the other calls; inactive means mostly above about 0.92. The list shows a part of the results.

Assay: chemical genetic growth profiling, strain panel (AID 1159580);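 further: tested at 20 µM; growth read once vehicle control cultures reached saturation at 30 °C; 1 = growth at the plate median or of vehicle wells; lower values mean less growth of the strain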
Settings: S. cerevisiae deletion strains, growth OD

Measured: normalized growth

CC(C)CCCC(C)[C@H]1CCC2C3C(=O)C=C4C[C@@H](O)CC[C@]4(C)C3CC[C@@]21C (some centres not stated)
inactive: locus YAL013W, strain DEP1, hits give low values 1.02 | locus YAL021C, strain ccr4, hits give low values 0.974 | locus YAL026C, strain drs2, hits give low values 1.02 | locus YAL030W, strain snc1, hits give low values 0.996 | locus YBL061C, strain skt5, hits give low values 1.01 | locus YBR009C, strain hhf1, hits give low values 1.06 | locus YBR021W, strain FUR4, hits give low values 1.05 | locus YBR023C, strain chs3, hits give low values 1.01 | locus YBR171W, strain sec66, hits give low values 1 | locus YBR229C, strain ROT2, hits give low values 1.06 | locus YBR231C, strain swc5, hits give low values 1.05 | locus YBR279W, strain paf1, hits give low values 1.01 | locus YCL011C, strain gbp2, hits give low values 0.994 | locus YCL016C, strain dcc1, hits give low values 1 | locus YCL029C, strain bik1, hits give low values 1.03 | locus YCL061C, strain MRC1, hits give low values 1.01 | locus YCL069W, strain vba3, hits give low values 0.996 | locus YCR088W, strain abp1, hits give low values 0.991 | locus YDL005C, strain med2, hits give low values 0.994 | locus YDL035C, strain GPR1, hits give low values 1.04 | locus YDL040C, strain nat1, hits give low values 0.982 | locus YDL074C, strain BRE1, hits give low values 1.04 | locus YDL101C, strain DUN1, hits give low values 1.04 | locus YDL185W, strain tfp1, hits give low values 1.04 | locus YDL192W, strain arf1, hits give low values 1.06 | locus YDR001C, strain nth1, hits give low values 1.01 | locus YDR069C, strain doa4, hits give low values 1 | locus YDR101C, strain arx1, hits give low values 1.04 | locus YDR137W, strain rgp1, hits give low values 0.946 | locus YDR150W, strain NUM1, hits give low values 1.01 | locus YDR159W, strain sac3, hits give low values 1.06 | locus YDR162C, strain NBP2, hits give low values 1.07 | locus YDR195W, strain ref2 0.997 | locus YDR297W, strain sur2, hits give low values 0.996 | locus YDR318W, strain mcm21, hits give low values 1.03 | locus YDR334W, strain swr1, hits give low values 0.975 | locus YDR335W, strain msn5, hits give low values 1.01 | locus YDR388W, hits give low values 1.02 | locus YDR392W, strain spt3, hits give low values 0.968 | locus YDR502C, strain sam2, hits give low values 1.02 | locus YEL003W, strain gim4, hits give low values 0.996 | locus YEL037C, strain rad23, hits give low values 1.01 | locus YEL061C, strain CIN8 (second series), hits give low values 1 | locus YEL061C, strain CIN8, hits give low values 1.01 | locus YER015W, strain faa2, hits give low values 1.01 | locus YER016W, strain bim1, hits give low values 0.994 | locus YER110C, hits give low values 1.04 | locus YER111C, strain swi4, hits give low values 1 | locus YER155C, strain BEM2 (second series), hits give low values 1.03 | locus YER155C, strain BEM2, hits give low values 1.01 | locus YER167W, strain BCK2, hits give low values 1.03 | locus YFR010W, strain ubp6, hits give low values 1.02 | locus YGL078C, strain dbp3, hits give low values 1.04 | locus YGL086W, strain mad1, hits give low values 1.01 | locus YGL167C, strain pmr1, hits give low values 1.01 | locus YGL173C, strain kem1, hits give low values 1 | locus YGL227W, strain vid30, hits give low values 1.01 | locus YGL248W, strain PDE1, hits give low values 1.04 | locus YGL253W, strain hxk2, hits give low values 0.93 | locus YGR135W, strain pre9, hits give low values 1.04 | locus YGR229C, strain SMI1, hits give low values 1.08 | locus YGR252W, strain gcn5, hits give low values 1.05 | locus YHR013C, strain ard1, hits give low values 1.02 | locus YHR027C, strain rpn1, hits give low values 0.992 | locus YHR030C, strain SLT2, hits give low values 1.01 and 0.966 | locus YHR079C, strain IRE1 (second series), hits give low values 1.02 | locus YHR079C, strain IRE1, hits give low values 1.01 | locus YHR094C, strain hxt1, hits give low values 1.04 | locus YHR129C, strain ARP1, hits give low values 1.03 | locus YHR142W, strain chs7, hits give low values 0.918 | locus YHR200W, strain rpn10, hits give low values 1 | locus YIL066C, strain RNR3, hits give low values 1.04 | locus YIL073C, strain SPO22, hits give low values 1.28 | locus YIL125W, strain kgd1, hits give low values 1.02 | locus YIR030C, strain dcg1, hits give low values 1.04 | locus YJL092W, strain hpr5, hits give low values 0.996 | locus YJL095W, strain BCK1 (second series), hits give low values 0.998 | locus YJL095W, strain BCK1, hits give low values 1.05 and 0.966 | locus YJL115W, strain asf1, hits give low values 1.01 | locus YJL129C, strain trk1, hits give low values 0.958 | locus YJL134W, strain LCB3, hits give low values 1.01 | locus YJL154C, strain vps35, hits give low values 1.01 | locus YJL164C, strain tpk1, hits give low values 0.966 | locus YJL166W, strain qcr8, hits give low values 1 | locus YJL168C, strain set2, hits give low values 1.03 | locus YJL187C, strain SWE1 (second series), hits give low values 1.04
active: locus YGL240W, strain doc1, hits give low values 1.13 [resistant]
